According to PubChem BioAssay (Tox21):
Results filed as inconclusive are left out. The source made the active and inactive calls. Unless noted, calls follow the shape of the dose curve; as a rule, active = well fitted curve in the direction sought with a large enough effect in the repeat runs; inconclusive = weak or mixed curves; inactive = no such curve, though single readings can be large; an effect the other way counts as inactive or inconclusive.

Legend:
[1] = A CellTox Green Cytotoxicity Assay to monitor cytotoxicity in HEK293 cells - 32 hour (AID 1224881); also: nearly all actives have a fitted effect of over 40% in size
Method in brief: (§1)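 Seeding of HEK293 cells together with cytotoxicity dye preceded a 5 h incubation at 37 C/5% CO2. Test compounds in DMSO were then added and fluorescence monitored across 40 h.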

[2] = A CellTox Green Cytotoxicity Assay to monitor cytotoxicity in HepG2 cells - 0 hour (AID 1224882); also: nearly all actives have a fitted effect of over 35% in size
Method in brief: (§2)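 Nonlytic assay: viable cells exclude the dye, so fluorescence scales with cell death. HepG2 at 600 cells/well, compounds added after 5 h, signal read across 40 h.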

[3] = A CellTox Green Cytotoxicity Assay to monitor cytotoxicity in HepG2 cells - 32 hour (AID 1224883); also: nearly all actives have a fitted effect of over 50% in size; also: potency is read from the fitted curve at half-maximal effect
Method in brief: as §2

[4] = A CellTox Green Cytotoxicity Assay to monitor cytotoxicity in HEK293 cells - 8 hour (AID 1224884); also: nearly all actives have a fitted effect of over 35% in size
Method in brief: as §1

[5] = qHTS RealTime-Glo MT Cell Viability Assay in HepG2 cells - 16 hour (AID 1224885); also: nearly all actives have a fitted effect of over 50% in size
Method in brief: (§3)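 Cell number in HepG2 cultures estimated from NanoLuc luminescence generated by metabolic reduction of a prosubstrate by living cells. The homogeneous, nonlytic format allowed repeated reads at 0, 8, 16, 24, 32 and 40 h of compound exposure.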

[6] = qHTS RealTime-Glo MT Cell Viability Assay in HEK293 cells - 24 hour (AID 1224886); also: nearly all actives have a fitted effect of over 50% in size; also: potency is read from the fitted curve at half-maximal effect
Method in brief: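 Homogeneous bioluminescent viability format in HEK293 cells (600 cells/well). Following 5 h at 37 C/5% CO2, 23 nL compound was pintooled; the signal was measured repeatedly during 40 h incubation.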

[7] = qHTS RealTime-Glo MT Cell Viability Assay in HEK293 cells - 8 hour (AID 1224887); also: nearly all actives have a fitted effect of over 50% in size; also: potency is read from the fitted curve at half-maximal effect
Method in brief: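 Tox21 screen in HEK293 using RealTime-Glo MT chemistry, with cells and reagent co-dispensed. Luminescence proportional to viable cell number was captured at intervals during 40 h compound exposure at 37 C.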

[8] = A CellTox Green Cytotoxicity Assay to monitor cytotoxicity in HEK293 cells - 16 hour (AID 1224888); also: nearly all actives have a fitted effect of over 35% in size
Method in brief: as §1

[9] = qHTS RealTime-Glo MT Cell Viability Assay in HepG2 cells - 0 hour (AID 1224889); also: nearly all actives have a fitted effect of over 50% in size; also: potency is read from the fitted curve at half-maximal effect
Method in brief: as §3

[10] = qHTS assay to identify small molecule antagonists of the estrogen receptor alpha (ER-alpha) signaling pathway using the BG1 cell line in the presence of 0.1 nM 17-beta-estradiol - cell viability counter screen (AID 1259241); also: nearly all actives have a fitted effect of over 40% in size
Method in brief: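 Cells were plated and left 24 hr, compounds in DMSO were pinned in, 17beta-estradiol was added to 0.1 nM final, and after 22 hr CellTiter-Fluor reagent was added for 30 min before fluorescence was read.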

[11] = qHTS assay to identify small molecule antagonists of the androgen receptor (AR) signaling pathway using the MDA cell line in the presence of 0.5 nM R1881 - cell viability counter screen (AID 1259242); also: nearly all actives have a fitted effect of over 45% in size
Method in brief: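 R1881 at 0.5 nM final stimulated MDA-kb2 cells during 16 hr compound treatment at 37C. Cytotoxicity read: CellTiter-Fluor fluorescence after 30 min.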

[12] = target: Estrogen receptor (Homo sapiens) (UniProt P03372); assay: qHTS assay to identify small molecule antagonists of the estrogen receptor alpha (ER-alpha) signaling pathway using the BG1 cell line in the presence of 0.1 nM 17-beta-estradiol (AID 1259244); also: nearly all actives have a fitted effect of over 50% in size
Chain of Estrogen receptor (Homo sapiens) (P03372 whole entry, looked up): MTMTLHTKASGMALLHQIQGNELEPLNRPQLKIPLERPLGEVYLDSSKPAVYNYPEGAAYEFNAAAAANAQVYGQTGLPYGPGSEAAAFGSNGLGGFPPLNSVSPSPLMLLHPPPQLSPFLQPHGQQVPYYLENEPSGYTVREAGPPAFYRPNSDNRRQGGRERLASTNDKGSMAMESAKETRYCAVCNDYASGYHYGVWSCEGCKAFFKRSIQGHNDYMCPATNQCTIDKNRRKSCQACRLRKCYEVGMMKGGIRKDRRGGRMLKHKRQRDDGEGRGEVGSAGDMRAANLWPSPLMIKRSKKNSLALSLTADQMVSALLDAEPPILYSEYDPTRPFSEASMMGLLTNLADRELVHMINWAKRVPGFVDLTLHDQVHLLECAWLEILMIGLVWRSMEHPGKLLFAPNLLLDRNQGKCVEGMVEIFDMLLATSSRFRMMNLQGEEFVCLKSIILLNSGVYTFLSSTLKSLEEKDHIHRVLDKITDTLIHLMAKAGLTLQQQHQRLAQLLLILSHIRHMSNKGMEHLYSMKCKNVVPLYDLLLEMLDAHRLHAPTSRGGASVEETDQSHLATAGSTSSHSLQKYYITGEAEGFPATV
Method in brief: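 VM7Luc4E2; 4xERE-luciferase; 0.1 nM E2 final; 22 h co-incubation, 37C; ONE-Glo luminescence after 30 min at room temperature.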

[13] = qHTS assay to identify small molecule phospholipidosis (PLD) inducers (AID 1259344; active = well fitted curve in the direction sought with a large enough effect; an effect the other way counts as inactive or inconclusive)
Method in brief: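 Quantitative HTS in HepG2: compound plus LipidTOX Red dye for 24 h, paraformaldehyde fixation with Hoechst 33342, widefield high-content imaging; amiodarone as positive and DMSO as negative control.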

[14] = qHTS assay to identify small molecule HDAC inhibitors (AID 1259364);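 also: wild-type HCT-116 cells with endogenous class I/II HDAC activity; top concentration of the series differs between compounds; nearly all actives have a fitted effect of over 45% in size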
Method in brief: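 Relative class I and II HDAC activity is taken from the luminogenic signal in HCT-116 cells, with compound exposure 2 hr and reagent development 30 min at room temperature.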

[15] = qHTS assay to identify small molecule HDAC inhibitors - cell viability counter screen (AID 1259365)
Method in brief: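 Counter screen in wild-type HCT-116 cells: compounds dissolved in DMSO are pin-transferred onto overnight-plated cells and left 2hr at 37C. ATP-based CellTiter-Glo luminescence then measures viable cells.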

[16] = qHTS assay to identify small molecule antagonists of the sonic hedgehog signaling (Shh) pathway - cell viability counter screen (AID 1259367); also: nearly all actives have a fitted effect of over 55% in size
Method in brief: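 Seed 3T3 Gli1-Luc cells at 2,000 per well; incubate 4 hr; add compound in DMSO, then conditioned medium; incubate at 37C with 5% CO2; add CellTiter-Fluor after 23 hr; read fluorescence 1 hr later.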

[17] = qHTS assay to identify small molecule agonists of the sonic hedgehog signaling (Shh) pathway (AID 1259368; calls by dose curve;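 also: NIH/3T3-derived 3T3Gli1-Luc cells carrying a stable Gli1-driven firefly luciferase reporter; series mostly up to about 92 µM; nearly all actives have a fitted effect of over 15% in size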)
Method in brief: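 Mouse fibroblast (NIH/3T3) reporter cells with stably integrated Gli1-Luc were treated 24 hr with compound; firefly luciferase luminescence served as the read-out.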

[18] = target: Androgen receptor (Homo sapiens) (UniProt P10275); assay: qHTS assay to identify small molecule antagonists of the androgen receptor (AR) signaling pathway using the MDA cell line in the presence of 0.5 nM R1881 (AID 1259243); also: nearly all actives have a fitted effect of over 50% in size; also: potency is read from the fitted curve at half-maximal effect
Chain of Androgen receptor (Homo sapiens) (P10275 whole entry, looked up): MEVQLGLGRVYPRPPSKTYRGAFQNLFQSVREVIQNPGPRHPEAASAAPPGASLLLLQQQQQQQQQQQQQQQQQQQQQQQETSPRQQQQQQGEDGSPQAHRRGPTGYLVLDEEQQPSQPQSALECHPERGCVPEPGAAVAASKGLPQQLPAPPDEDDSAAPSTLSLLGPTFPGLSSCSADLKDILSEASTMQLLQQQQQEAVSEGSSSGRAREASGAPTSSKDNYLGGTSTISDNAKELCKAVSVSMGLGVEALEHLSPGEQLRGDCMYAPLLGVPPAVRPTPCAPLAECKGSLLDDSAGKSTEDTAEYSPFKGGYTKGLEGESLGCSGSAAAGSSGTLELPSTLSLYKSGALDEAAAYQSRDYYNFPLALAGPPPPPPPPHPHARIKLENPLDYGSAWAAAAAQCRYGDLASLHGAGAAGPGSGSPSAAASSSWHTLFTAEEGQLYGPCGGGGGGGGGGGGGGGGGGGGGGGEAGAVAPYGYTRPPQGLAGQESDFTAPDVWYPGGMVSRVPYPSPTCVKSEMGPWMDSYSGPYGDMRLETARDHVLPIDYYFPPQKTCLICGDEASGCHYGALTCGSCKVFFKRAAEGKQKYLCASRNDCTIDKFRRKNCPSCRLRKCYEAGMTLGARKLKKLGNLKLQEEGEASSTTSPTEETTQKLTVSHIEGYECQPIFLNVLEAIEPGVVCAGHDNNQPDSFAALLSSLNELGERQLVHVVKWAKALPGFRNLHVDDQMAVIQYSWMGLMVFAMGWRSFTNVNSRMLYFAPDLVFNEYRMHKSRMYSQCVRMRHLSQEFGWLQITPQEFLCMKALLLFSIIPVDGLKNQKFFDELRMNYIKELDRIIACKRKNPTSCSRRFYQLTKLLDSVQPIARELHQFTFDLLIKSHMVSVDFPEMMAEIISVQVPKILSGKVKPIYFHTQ
Method in brief: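 We exposed MDA-kb2 cells to compounds under 0.5 nM R1881 stimulation for 16 hr at 37C and quantified MMTV-driven luciferase by luminescence.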

[19] = qHTS assay to identify small molecule agonists of the sonic hedgehog signaling (Shh) pathway - cell viability counter screen (AID 1259366); also: nearly all actives have a fitted effect of over 50% in size
Method in brief: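 Cells are plated at 2,000 per well and left 4hr at 37C, 5% CO2 before compound addition. After 23hr of treatment, CellTiter-Fluor reagent is added for 1hr at 37C and fluorescence is measured.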

[20] = A CellTox Green Cytotoxicity Assay to monitor cytotoxicity in HepG2 cells - 8 hour (AID 1224890); also: nearly all actives have a fitted effect of over 45% in size
Method in brief: as §2

Measured: Potency

CO/N=C1\CN(c2nc3c(cc2F)c(=O)c(C(=O)O)cn3C2CC2)CC1CN (stereo not given)
inactive: [1] | [2] | [3] | [4] | [5] | [6] | [7] | [8] | [9] | [10] | [11] | [12] | [13] | [14] | [15] | [16] | [17]

CC(C)(O)c1ccccc1CC[C@@H](SCC1(CC(=O)O)CC1)c1cccc(/C=C/c2ccc3ccc(Cl)cc3n2)c1
inactive: [1] | [2] | [3] | [4] | [5] | [6] | [7] | [8] | [9] | [10] | [11] | [18] | [12] | [13] | [14] | [15] | [19] | [16] | [17]

CC1(C)C(=O)N(Br)C(=O)N1Cl
inactive: [1] | [2] | [3] | [4] | [5] | [6] | [7] | [8] | [9] | [20] | [10] | [11] | [14] | [15] | [19] | [16] | [17]

CC#N
inactive: [1] | [2] | [3] | [4] | [5] | [6] | [7] | [8] | [9] | [10] | [11] | [12] | [14] | [15] | [19] | [16] | [17]

Oc1cc(O)c(Cl)cc1Cl
inactive: [1] | [2] | [3] | [4] | [5] | [6] | [7] | [8] | [10] | [11] | [12] | [14] | [15] | [19] | [16] | [17]

CC(N)CN (stereo not given)
inactive: [1] | [2] | [3] | [4] | [5] | [6] | [7] | [8] | [10] | [11] | [12] | [14] | [15] | [19] | [16] | [17]

C[N+](C)(C)CCOC(N)=O
inactive: [1] | [2] | [3] | [4] | [5] | [6] | [7] | [8] | [10] | [11] | [18] | [13] | [14] | [15] | [19] | [16]

C[C@@H]1C[C@H]2[C@@H]3CCC4=CC(=O)C=C[C@]4(C)[C@@]3(F)[C@@H](O)C[C@]2(C)[C@@]1(O)C(=O)CO
active: [9] 22.2 µM
inactive: [1] | [2] | [3] | [4] | [5] | [6] | [7] | [8] | [20] | [10] | [11] | [14] | [15] | [19] | [16] | [17]

O=C(O)c1snc(Cl)c1Cl
inactive: [1] | [2] | [3] | [4] | [5] | [6] | [7] | [8] | [9] | [20] | [10] | [11] | [14] | [15] | [19] | [16] | [17]

O=C(CCCN1CCN(c2ccc(F)cc2)CC1)NC1c2ccccc2CSc2ccccc21 (stereo not given)
inactive: [1] | [2] | [4] | [8] | [9] | [20] | [10] | [13] | [15] | [17]
active: [3] 23.9 µM | [6] 16.9 µM | [7] 19 µM

O=S1OCCO1
inactive: [1] | [2] | [3] | [4] | [5] | [6] | [7] | [9] | [10] | [11] | [12] | [14] | [15] | [19] | [16] | [17]

Cc1c(C(=O)NN2CCCCC2)nn(-c2ccc(Cl)cc2Cl)c1-c1ccc(Cl)cc1
inactive: [1] | [2] | [3] | [4] | [5] | [8] | [9] | [20] | [10] | [11] | [12] | [14] | [15] | [19] | [16] | [17]
active: [18] 26.6 µM

Cc1cc(O)c2c(O)c3c(O)cccc3cc2c1
inactive: [1] | [2] | [3] | [4] | [5] | [6] | [8] | [9] | [20] | [10] | [11] | [18] | [13] | [14] | [15] | [19] | [16] | [17]

CCC(=O)Oc1ccc(/C(CC)=C(\CC)c2ccc(OC(=O)CC)cc2)cc1
inactive: [1] | [2] | [3] | [4] | [5] | [8] | [9] | [20] | [10] | [11] | [15] | [19] | [17]
active: [6] 21.9 µM
